# In PubChem BioAssay (NCI):
# About 79,000 compounds went through this panel and 15% of them were active in at least one assay; those are over-represented in the sample as a whole. Active and inactive are the calls of the source. No stated cut-off is given here; in the data, active means growth inhibition above about 70%; inactive means the rest. Where a SMILES comes first, the peptide text is derived from it. [ ]: non-standard residue; d: D form. The star is where a group is joined. Cbz = O=C(OCc1ccccc1)*; Dha = C=C(N)C(=O)O
# Test: NCI Yeast Anticancer Drug Screen. Data for the rad50 strain (AID 155);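 further: 0% = growth of vehicle-only cultures of the same strain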
# Settings: S. cerevisiae rad50 strain growth inhibition; at 50.0 µM; hits give high values
# Procedure, shortened: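 Relative growth inhibition (compound vs vehicle) was measured in yeast with a defined repair-gene alteration.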
row,SMILES,growth inhibition
1,c1ccc(COC(c2ccccc2)(c2ccccc2)c2ccccc2)cc1,-0.45% (inactive)
2,N#CC(c1ccccc1)C1CCN(Cc2ccccc2)CC1 (stereo not given),45.8% (inactive)
3,O=c1n(CCO)nc2n1CCCN2,7.3% (inactive)
4,Cc1ccccc1C(=O)N1CCOCC1,-10.9% (inactive)
5,CC1(C)CC(=O)C2(C)C(C1O)C2C1C2C(O)C(C)(C)CC(=O)C21C (stereo not given),-11.2% (inactive)
6,O=C(O)CSCCOCCSCC(=O)O,-15.9% (inactive)
7,CCCCCSC,21% (inactive)
8,c1ccc(B2OB(c3ccccc3CN3CCCC3)OB(c3ccccc3CN3CCCC3)O2)c(CN2CCCC2)c1,21% (inactive)
9,C=C(C)C1CC/C(C)=C/CC[C@]2(C)O[C@H]2CC/C(COC(C)=O)=C\[C@@H]1O (stereo not given in full),-7.9% (inactive)
10,CCC(C)CCC(N)C(=O)O (stereo not given),2.3% (inactive)
11,c1cc2c3c(cccc3c1)-c1nc3ccccc3nc1-2,-5.1% (inactive)
12,Cc1nc(N)nc(C)c1N=Nc1cc(Cl)cc(Cl)c1,-27.1% (inactive)
13,CCCCCCCCCCCc1cc(=O)n(-c2cc(Cl)ccc2Cl)n1C,99.1% (active)
14,CCCCCNC(=O)C(C)O (stereo not given),5.6% (inactive)
15,CC1C(c2ccccc2)=C(c2ccccc2)C(c2ccccc2)=C(c2ccccc2)C1c1ccccc1 (stereo not given),27.6% (inactive)
16,O=S(Cc1ccccc1)CC(O)CO (stereo not given),-24.9% (inactive)
17,NC(=NC1CCCCC1)c1ccc(C(=O)OCC2CCCCC2)cc1,39.2% (inactive)
18,CCCCC1(CCBr)C(=O)NC(=Nc2ccccc2)NC1=O (stereo not given),1.85% (inactive)
19,Cn1c(=O)c2nsnc2n(C)c1=O,-21.1% (inactive)
20,CC(=O)OC12c3ccccc3C(c3ccccc31)C1C(=O)N(c3ccccc3O)C(=O)C12 (stereo not given),-15.8% (inactive)

row,SMILES,growth inhibition
1,O=C(O)C(Nc1ccc(Cc2ccc(NC(C(=O)O)c3ccccc3)cc2)cc1)c1ccccc1 (stereo not given),94% (active)
2,Cc1nc(-c2ccccc2)ncc1C(O)CN(C)C (stereo not given),-4.7% (inactive)
3,CNC(=O)c1ccccc1C(O)c1ccc(C)cc1 (stereo not given),7.65% (inactive)
4,CN(C)c1ccc(C2SCC(=O)N2NS(=O)(=O)c2cccc(C(=O)O)c2)cc1 (stereo not given),5.05% (inactive)
5,COc1cc(C(C)S(=O)(=O)O)ccc1O (stereo not given),-19.6% (inactive)
6,O=C1NCC/C1=C\c1ccccc1,-7.2% (inactive)
7,NC1=NC=NCN1c1ccc(N)cc1,1.65% (inactive)
8,O=c1[nH]cnc2c1sc(=S)n2-c1ccccc1,7.15% (inactive)
9,CC(C)CCC[C@@H](C)[C@H]1CC[C@H]2[C@@H]3CC[C@H]4CC5(C[C@]4(C)[C@H]3CC[C@]12C)Nc1ccccc1S5 (stereo not given in full),-8.05% (inactive)
10,Nc1nc(Sc2ccccn2)ccc1[N+](=O)[O-],0.25% (inactive)
11,O=C(O)/C=C(/C(=O)O)c1cccn1Cc1ccccc1,6.7% (inactive)
12,c1ccc(CN2CCCNCC2)cc1,9.55% (inactive)
13,C=C(NC(=O)CNC(=O)OCc1ccccc1)C(=O)O (Cbz-Gly-[Dha]-OH),3.05% (inactive)
14,OCCCCCCOc1ccc(-c2cc(-c3ccccn3)nc(-c3ccccn3)c2)cc1,52% (inactive)
15,Cc1ccccc1/C=N\N=C\c1ccco1,-0.5% (inactive)
16,O=C(CN1C(=O)c2ccccc2C1=O)C(O)CN1C(=O)c2ccccc2C1=O (stereo not given),2.5% (inactive)
17,CC(NC(=O)OC(C)(C)C)C(=O)NC(Cc1ccccc1)C(=O)NCC(=O)ON=C1CCCC1 (stereo not given),37.1% (inactive)
18,Cc1cc(=O)[nH]c(NN2C(Cl)C(=O)C2c2ccc(Cl)cc2)n1 (stereo not given),10.6% (inactive)
19,CCOc1cc(=O)cc2n(-c3cc(OCC)c(OC)c(OCC)c3)c3ccccc3nc1-2,38% (inactive)
20,Cc1ccc(C(=O)O)c(=O)[nH]1,3.65% (inactive)
